In the supplement of paper PMC6411743:
± gives the standard deviation of the averaged measurements. Of roughly 6,500 targets only a part is listed; those with the largest changes were picked by preference.

Compound: Nc1ncnc2c1ncn2[C@@H]1O[C@H](COP(=O)(O)OP(=O)(O)OP(=O)(O)O)[C@@H](O)[C@H]1O [adenosine triphosphate]
Assay: NP40-soluble protein abundance relative to vehicle (solubility fold change) (ratio); higher = more soluble protein in presence of ATP
How it was run: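 Eight concentrations, 0.1 to 10 mM, were tested on Jurkat crude lysate for 10 min at room temperature and then 3 min at 37 °C, in three independent experiments. The lysate was solubilised with 0.8% NP40 and benzonase, ultracentrifuged, and the supernatant TMT-labelled for LC-MS/MS. Each value is the fold change against the detergent-processed vehicle in its own replicate, from vsn-normalised intensities.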

Sequence of UniProt Q15029 (Q15029 whole entry): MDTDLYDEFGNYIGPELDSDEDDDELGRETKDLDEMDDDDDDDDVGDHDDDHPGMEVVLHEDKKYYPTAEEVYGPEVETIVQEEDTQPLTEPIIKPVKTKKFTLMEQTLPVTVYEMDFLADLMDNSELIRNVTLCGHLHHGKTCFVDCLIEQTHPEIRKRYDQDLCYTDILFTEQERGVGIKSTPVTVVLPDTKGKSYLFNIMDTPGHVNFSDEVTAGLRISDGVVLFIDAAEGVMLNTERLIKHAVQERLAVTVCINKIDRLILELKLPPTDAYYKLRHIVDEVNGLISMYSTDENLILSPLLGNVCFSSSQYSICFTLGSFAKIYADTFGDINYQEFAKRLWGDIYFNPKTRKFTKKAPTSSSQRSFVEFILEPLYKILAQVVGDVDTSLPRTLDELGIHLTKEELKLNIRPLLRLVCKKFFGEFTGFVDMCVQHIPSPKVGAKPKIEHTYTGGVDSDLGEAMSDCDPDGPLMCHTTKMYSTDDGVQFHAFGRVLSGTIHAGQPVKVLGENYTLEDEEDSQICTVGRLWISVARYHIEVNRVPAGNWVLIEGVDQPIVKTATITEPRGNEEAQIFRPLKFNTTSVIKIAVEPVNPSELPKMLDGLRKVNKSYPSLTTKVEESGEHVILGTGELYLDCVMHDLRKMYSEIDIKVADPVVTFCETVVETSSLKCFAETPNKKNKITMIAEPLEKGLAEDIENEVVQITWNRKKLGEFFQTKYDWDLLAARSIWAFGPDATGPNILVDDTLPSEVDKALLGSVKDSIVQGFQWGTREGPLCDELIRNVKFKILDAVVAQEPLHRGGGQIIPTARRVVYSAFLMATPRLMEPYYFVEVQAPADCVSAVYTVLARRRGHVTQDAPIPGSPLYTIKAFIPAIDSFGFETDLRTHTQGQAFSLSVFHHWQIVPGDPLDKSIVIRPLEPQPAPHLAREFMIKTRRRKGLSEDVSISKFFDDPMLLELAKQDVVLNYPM
Sequence of UniProt Q86Y56 (Q86Y56 whole entry): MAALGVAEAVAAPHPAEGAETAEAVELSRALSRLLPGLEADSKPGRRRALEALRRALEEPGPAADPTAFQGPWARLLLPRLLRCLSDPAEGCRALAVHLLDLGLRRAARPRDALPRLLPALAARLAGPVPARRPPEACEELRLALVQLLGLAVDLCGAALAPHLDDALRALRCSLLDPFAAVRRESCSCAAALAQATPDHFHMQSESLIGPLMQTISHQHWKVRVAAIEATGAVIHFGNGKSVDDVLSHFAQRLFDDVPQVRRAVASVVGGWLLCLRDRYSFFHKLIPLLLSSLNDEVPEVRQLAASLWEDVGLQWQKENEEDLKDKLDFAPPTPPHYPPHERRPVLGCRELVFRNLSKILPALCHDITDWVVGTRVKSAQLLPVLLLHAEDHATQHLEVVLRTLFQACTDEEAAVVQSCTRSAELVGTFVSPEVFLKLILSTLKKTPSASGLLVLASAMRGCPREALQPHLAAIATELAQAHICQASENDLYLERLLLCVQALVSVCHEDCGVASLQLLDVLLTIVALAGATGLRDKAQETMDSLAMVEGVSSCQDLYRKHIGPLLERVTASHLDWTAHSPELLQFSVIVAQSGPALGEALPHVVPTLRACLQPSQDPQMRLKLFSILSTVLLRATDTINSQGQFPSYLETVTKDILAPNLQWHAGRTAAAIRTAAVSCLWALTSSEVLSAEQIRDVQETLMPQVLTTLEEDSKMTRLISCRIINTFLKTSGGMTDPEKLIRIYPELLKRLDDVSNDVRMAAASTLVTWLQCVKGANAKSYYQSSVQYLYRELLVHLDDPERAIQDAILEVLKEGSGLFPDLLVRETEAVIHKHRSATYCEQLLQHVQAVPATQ
Sequence of UniProt Q8N3X1 (Q8N3X1 whole entry): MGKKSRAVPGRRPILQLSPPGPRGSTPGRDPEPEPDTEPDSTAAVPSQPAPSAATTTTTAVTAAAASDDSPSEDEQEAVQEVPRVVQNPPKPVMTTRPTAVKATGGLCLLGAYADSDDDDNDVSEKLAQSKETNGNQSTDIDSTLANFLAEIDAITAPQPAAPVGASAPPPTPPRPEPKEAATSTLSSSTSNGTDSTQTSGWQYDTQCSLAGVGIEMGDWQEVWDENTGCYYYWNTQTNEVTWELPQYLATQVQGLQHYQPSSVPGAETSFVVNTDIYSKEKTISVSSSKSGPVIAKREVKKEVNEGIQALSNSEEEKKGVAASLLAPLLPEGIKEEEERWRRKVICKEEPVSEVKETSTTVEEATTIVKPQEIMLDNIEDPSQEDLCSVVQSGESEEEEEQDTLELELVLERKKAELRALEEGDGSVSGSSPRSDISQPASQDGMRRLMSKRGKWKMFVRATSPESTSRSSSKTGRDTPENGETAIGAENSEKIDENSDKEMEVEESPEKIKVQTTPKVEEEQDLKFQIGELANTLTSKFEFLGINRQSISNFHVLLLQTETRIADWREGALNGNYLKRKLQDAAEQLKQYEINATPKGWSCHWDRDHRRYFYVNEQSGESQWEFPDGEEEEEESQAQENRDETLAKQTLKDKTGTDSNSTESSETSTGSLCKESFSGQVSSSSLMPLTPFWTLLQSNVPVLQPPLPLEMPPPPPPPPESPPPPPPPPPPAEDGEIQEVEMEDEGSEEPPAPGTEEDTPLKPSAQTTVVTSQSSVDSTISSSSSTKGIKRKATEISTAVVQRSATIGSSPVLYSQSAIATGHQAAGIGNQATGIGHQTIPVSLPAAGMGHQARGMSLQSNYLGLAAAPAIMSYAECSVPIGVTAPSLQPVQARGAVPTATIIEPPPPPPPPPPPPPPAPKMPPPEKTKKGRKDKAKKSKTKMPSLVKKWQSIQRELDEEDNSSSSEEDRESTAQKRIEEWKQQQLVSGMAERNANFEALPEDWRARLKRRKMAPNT
Sequence of UniProt Q7L4P6 (Q7L4P6 whole entry): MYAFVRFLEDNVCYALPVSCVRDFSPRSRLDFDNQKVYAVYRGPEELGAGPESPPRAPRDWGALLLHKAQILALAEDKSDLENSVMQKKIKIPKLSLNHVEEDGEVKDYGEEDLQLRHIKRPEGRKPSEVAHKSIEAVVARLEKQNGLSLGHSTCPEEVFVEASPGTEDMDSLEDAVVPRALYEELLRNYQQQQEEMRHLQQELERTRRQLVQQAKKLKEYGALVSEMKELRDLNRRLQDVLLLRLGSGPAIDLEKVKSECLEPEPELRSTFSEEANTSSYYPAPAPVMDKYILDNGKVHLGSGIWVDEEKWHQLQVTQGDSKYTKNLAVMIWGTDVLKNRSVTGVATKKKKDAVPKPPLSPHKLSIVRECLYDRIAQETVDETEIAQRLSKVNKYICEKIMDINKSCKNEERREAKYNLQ
Sequence of UniProt Q8N8A6 (Q8N8A6 whole entry): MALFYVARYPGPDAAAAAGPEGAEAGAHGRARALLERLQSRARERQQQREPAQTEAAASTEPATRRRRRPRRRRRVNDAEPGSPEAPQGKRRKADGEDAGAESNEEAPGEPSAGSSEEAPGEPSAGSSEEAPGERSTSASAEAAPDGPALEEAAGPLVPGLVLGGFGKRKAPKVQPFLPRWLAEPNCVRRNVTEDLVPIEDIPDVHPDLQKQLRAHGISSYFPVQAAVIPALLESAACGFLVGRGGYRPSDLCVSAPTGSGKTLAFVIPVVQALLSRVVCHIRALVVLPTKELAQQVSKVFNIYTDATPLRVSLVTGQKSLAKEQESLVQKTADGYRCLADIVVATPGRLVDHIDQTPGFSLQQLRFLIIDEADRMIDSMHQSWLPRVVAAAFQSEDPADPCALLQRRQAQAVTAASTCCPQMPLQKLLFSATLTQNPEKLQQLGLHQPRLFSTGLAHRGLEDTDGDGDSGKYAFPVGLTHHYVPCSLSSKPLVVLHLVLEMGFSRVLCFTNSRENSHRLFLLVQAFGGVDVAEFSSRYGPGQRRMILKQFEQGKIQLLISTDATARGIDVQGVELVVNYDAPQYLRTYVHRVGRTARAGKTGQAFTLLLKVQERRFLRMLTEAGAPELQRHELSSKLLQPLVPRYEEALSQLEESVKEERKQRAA
Sequence of UniProt Q8N183 (Q8N183 whole entry): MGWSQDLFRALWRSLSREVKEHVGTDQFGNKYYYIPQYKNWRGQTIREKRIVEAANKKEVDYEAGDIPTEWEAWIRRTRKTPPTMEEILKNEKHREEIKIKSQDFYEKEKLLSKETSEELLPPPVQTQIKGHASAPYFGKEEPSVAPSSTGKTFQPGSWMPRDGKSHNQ
Sequence of UniProt Q15276 (Q15276 whole entry): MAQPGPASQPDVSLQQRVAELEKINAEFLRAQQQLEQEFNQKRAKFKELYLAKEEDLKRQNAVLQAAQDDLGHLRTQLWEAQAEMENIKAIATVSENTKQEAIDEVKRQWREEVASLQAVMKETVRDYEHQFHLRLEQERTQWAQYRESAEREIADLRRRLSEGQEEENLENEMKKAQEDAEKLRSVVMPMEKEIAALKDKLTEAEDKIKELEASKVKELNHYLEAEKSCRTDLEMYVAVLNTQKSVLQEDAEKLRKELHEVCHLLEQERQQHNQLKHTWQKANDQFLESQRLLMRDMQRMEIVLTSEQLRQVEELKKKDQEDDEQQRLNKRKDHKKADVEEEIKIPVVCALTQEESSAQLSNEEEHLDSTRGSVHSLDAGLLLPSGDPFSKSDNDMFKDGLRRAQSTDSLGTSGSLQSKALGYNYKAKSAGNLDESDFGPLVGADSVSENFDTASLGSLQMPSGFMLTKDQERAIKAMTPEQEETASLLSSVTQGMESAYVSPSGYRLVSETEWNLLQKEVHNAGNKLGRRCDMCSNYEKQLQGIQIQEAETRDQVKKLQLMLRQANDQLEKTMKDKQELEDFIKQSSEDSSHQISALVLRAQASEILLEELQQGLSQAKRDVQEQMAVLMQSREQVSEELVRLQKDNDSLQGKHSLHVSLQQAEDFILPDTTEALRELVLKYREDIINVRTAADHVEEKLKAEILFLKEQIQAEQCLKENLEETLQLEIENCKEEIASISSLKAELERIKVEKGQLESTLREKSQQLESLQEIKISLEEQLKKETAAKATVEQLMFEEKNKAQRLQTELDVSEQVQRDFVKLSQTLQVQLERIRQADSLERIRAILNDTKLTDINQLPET

Target	NP40-soluble protein abundance (concentration: 1mM)	NP40-soluble protein abundance (concentration: 2mM)	NP40-soluble protein abundance (concentration: 4mM)	NP40-soluble protein abundance (concentration: 6mM)	NP40-soluble protein abundance (concentration: 8mM)	NP40-soluble protein abundance (concentration: 10mM)
UniProt Q5JUR7	1 ± 0.077	1.07 ± 0.12	1.04 ± 0.029	1.02 ± 0.13	1.05 ± 0.087	1.06 ± 0.062
UniProt Q8N3X1|Q8N3X1-2	1.01 ± 0.026	1.11 ± 0.013	1.29 ± 0.042	1.57 ± 0.027	1.72 ± 0.08	1.9 ± 0.082
LARP1 (UniProt Q6PKG0)	0.939 ± 0.062	0.988 ± 0.065	1.06 ± 0.059	1.2 ± 0.069	1.22 ± 0.043	1.33 ± 0.065
UniProt Q13243	1.5 ± 0.12	1.63 ± 0.088	1.76 ± 0.12	1.95 ± 0.11	1.92 ± 0.13	1.98 ± 0.07
RNF20 (UniProt Q5VTR2)	0.962 ± 0.05	0.961 ± 0.02	0.935 ± 0.024	0.997 ± 0.041	0.935 ± 0.019	0.933 ± 0.017
UniProt Q2KHT3|Q2KHT3-2	1.04 ± 0.045	0.967 ± 0.1	0.963 ± 0.11	0.999 ± 0.093	1.04 ± 0.15	1.02 ± 0.17
KBTBD2 (UniProt Q8IY47)	1.14 ± 0.13	1.11 ± 0.027	1.15 ± 0.07	1.05 ± 0.044	1.16 ± 0.13	1.08 ± 0.026
UniProt Q53GS7|Q53GS7-2	1.18 ± 0.079	1.19 ± 0.12	1.39 ± 0.24	1.54 ± 0.24	1.52 ± 0.2	1.71 ± 0.23
UniProt Q86W42|Q86W42-2	1.59 ± 0.18	1.69 ± 0.05	2 ± 0.087	2.16 ± 0.071	2.47 ± 0.094	2.55 ± 0.19
UniProt Q8NG08|F5H1I4	1.05 ± 0.18	1.06 ± 0.12	1.09 ± 0.16	0.955 ± 0.13	0.984 ± 0.066	1.01 ± 0.1
PRPF4B (UniProt Q13523)	1.29 ± 0.015	1.329 ± 0.011	1.46 ± 0.018	1.6 ± 0.061	1.68 ± 0.041	1.8 ± 0.022
UniProt Q53HC0|Q53HC0-2	0.993 ± 0.083	0.918 ± 0.031	0.939 ± 0.082	0.993 ± 0.21	0.966 ± 0.092	0.922 ± 0.084
NDUFAF2 (UniProt Q8N183)	0.927 ± 0.11	0.916 ± 0.046	0.934 ± 0.093	0.906 ± 0.046	0.959 ± 0.062	0.848 ± 0.12
UniProt Q13057|Q13057-2	1.01 ± 0.061	1.02 ± 0.072	1.02 ± 0.086	0.962 ± 0.094	1.04 ± 0.095	1.02 ± 0.075
PDCD11 (UniProt Q14690)	1.09 ± 0.092	1.14 ± 0.056	1.29 ± 0.062	1.5 ± 0.13	1.75 ± 0.073	2.06 ± 0.15
UniProt Q15036|Q15036-2	0.88 ± 0.17	0.835 ± 0.14	0.853 ± 0.15	0.808 ± 0.18	0.808 ± 0.12	0.849 ± 0.16
UniProt Q6NW34|Q6NW34-2	0.863 ± 0.078	0.831 ± 0.11	0.792 ± 0.15	0.892 ± 0.11	0.84 ± 0.14	0.785 ± 0.21
UniProt Q10567|Q10567-2|Q10567-3	0.9721 ± 0.0088	0.973 ± 0.015	0.922 ± 0.022	0.964 ± 0.013	0.951 ± 0.0014	0.934 ± 0.024
DDX51 (UniProt Q8N8A6)	1.25 ± 0.021	1.38 ± 0.085	1.65 ± 0.15	1.9 ± 0.22	2.05 ± 0.18	2.29 ± 0.27
UniProt Q5T200|Q5T200-2	1.04 ± 0.057	1.1 ± 0.056	1.15 ± 0.077	1.22 ± 0.094	1.21 ± 0.086	1.29 ± 0.093

Target	NP40-soluble protein abundance (concentration: 1mM)	NP40-soluble protein abundance (concentration: 2mM)	NP40-soluble protein abundance (concentration: 4mM)	NP40-soluble protein abundance (concentration: 6mM)	NP40-soluble protein abundance (concentration: 8mM)	NP40-soluble protein abundance (concentration: 10mM)
UniProt Q13642-1|Q13642-4|Q13642-5	0.979 ± 0.17	0.968 ± 0.11	0.956 ± 0.098	0.926 ± 0.091	0.979 ± 0.12	0.983 ± 0.064
RABEP1 (UniProt Q15276)	0.942 ± 0.049	0.944 ± 0.032	0.928 ± 0.021	0.995 ± 0.054	0.895 ± 0.016	0.9135 ± 0.0042
UniProt Q13045|Q13045-2	1.01 ± 0.039	0.985 ± 0.042	0.974 ± 0.03	0.949 ± 0.058	0.976 ± 0.026	0.968 ± 0.051
EFTUD2 (UniProt Q15029)	1.12 ± 0.04	1.16 ± 0.047	1.21 ± 0.047	1.26 ± 0.075	1.41 ± 0.056	1.42 ± 0.12
FAM117B (UniProt Q6P1L5)	0.945 ± 0.048	0.984 ± 0.061	0.97 ± 0.039	0.978 ± 0.042	0.952 ± 0.069	0.946 ± 0.032
UniProt Q7L4P6|Q7L4P6-2	0.995 ± 0.085	1.12 ± 0.2	1.23 ± 0.3	1.2 ± 0.21	1.02 ± 0.096	1.12 ± 0.14
UniProt Q13761|Q13761-2	1.07 ± 0.2	1.18 ± 0.35	1.18 ± 0.3	1.19 ± 0.31	1.13 ± 0.23	1.18 ± 0.13
YRDC (UniProt Q86U90)	0.928 ± 0.045	0.959 ± 0.05	0.93 ± 0.028	0.885 ± 0.043	0.896 ± 0.01	0.932 ± 0.017
UniProt Q13137|Q13137-3|Q13137-4|Q13137-5|H0YBP4	0.962 ± 0.033	0.968 ± 0.032	0.9319 ± 0.0066	0.986 ± 0.03	0.941 ± 0.012	0.948 ± 0.026
TYSND1 (UniProt Q2T9J0)	0.977 ± 0.047	0.983 ± 0.058	0.995 ± 0.042	0.947 ± 0.013	0.974 ± 0.032	0.96 ± 0.076
UniProt Q13409|Q13409-2|Q13409-3|Q13409-7|Q13409-5	0.957 ± 0.063	0.957 ± 0.037	0.953 ± 0.059	0.994 ± 0.18	0.975 ± 0.089	0.973 ± 0.074
DHX9 (UniProt Q08211)	1.24 ± 0.071	1.29 ± 0.043	1.49 ± 0.03	1.55 ± 0.024	1.88 ± 0.091	1.95 ± 0.15
DDX60 (UniProt Q8IY21)	1.2 ± 0.078	1.27 ± 0.093	1.66 ± 0.11	1.73 ± 0.15	1.9 ± 0.16	1.95 ± 0.11
UniProt Q86U06|Q86U06-2|Q86U06-4|Q86U06-5|G3XAP0	1.5 ± 0.41	1.53 ± 0.31	1.48 ± 0.33	1.76 ± 0.46	1.56 ± 0.41	1.46 ± 0.49
UniProt Q8NI08-2	0.989 ± 0.064	1.03 ± 0.032	1.01 ± 0.016	1.02 ± 0.022	0.989 ± 0.039	0.993 ± 0.024
TOMM20 (UniProt Q15388)	0.921 ± 0.086	0.896 ± 0.044	0.903 ± 0.11	0.886 ± 0.041	0.8947 ± 0.0073	0.803 ± 0.21
KRR1 (UniProt Q13601)	1.12 ± 0.012	1.16 ± 0.043	1.23 ± 0.066	1.27 ± 0.047	1.29 ± 0.026	1.42 ± 0.033
ZNF672 (UniProt Q499Z4)	0.994 ± 0.061	1.07 ± 0.0039	1 ± 0.089	0.93 ± 0.078	0.996 ± 0.047	0.995 ± 0.016
UniProt Q8IUD2|X6RLX0	0.979 ± 0.037	0.985 ± 0.025	0.997 ± 0.025	1.01 ± 0.014	0.988 ± 0.027	0.997 ± 0.025
SMC5 (UniProt Q8IY18)	1.02 ± 0.026	1.02 ± 0.013	1.02 ± 0.02	1.04 ± 0.02	1.04 ± 0.016	1.04 ± 0.017

Target	NP40-soluble protein abundance (concentration: 1mM)	NP40-soluble protein abundance (concentration: 2mM)	NP40-soluble protein abundance (concentration: 4mM)	NP40-soluble protein abundance (concentration: 6mM)	NP40-soluble protein abundance (concentration: 8mM)	NP40-soluble protein abundance (concentration: 10mM)
UniProt Q14677|Q14677-3	1.04 ± 0.042	1.05 ± 0.02	1.04 ± 0.028	1.11 ± 0.027	1.07 ± 0.033	1.09 ± 0.055
UniProt Q14643|Q14643-2|Q14643-5	1.05 ± 0.071	0.999 ± 0.065	1 ± 0.041	0.961 ± 0.07	1.02 ± 0.027	0.995 ± 0.045
UniProt Q13247|Q13247-3	1.84 ± 0.25	1.98 ± 0.19	2 ± 0.21	2.28 ± 0.23	2.17 ± 0.17	2.15 ± 0.25
UniProt Q8N684|Q8N684-2|Q8N684-3	1.51 ± 0.076	1.61 ± 0.016	1.75 ± 0.065	1.81 ± 0.081	1.82 ± 0.055	1.83 ± 0.032
UniProt Q32P28|Q32P28-3|Q32P28-4	1.13 ± 0.023	1.15 ± 0.025	1.2 ± 0.077	1.19 ± 0.043	1.22 ± 0.051	1.198 ± 0.0094
TBL3 (UniProt Q12788)	1.15 ± 0.06	1.3 ± 0.04	1.58 ± 0.036	1.59 ± 0.11	1.89 ± 0.1	2.01 ± 0.089
UniProt Q6PK18|Q6PK18-2	1.06 ± 0.02	1.06 ± 0.061	0.955 ± 0.045	1.03 ± 0.074	1.09 ± 0.15	1.04 ± 0.024
SNIP1 (UniProt Q8TAD8)	1.18 ± 0.044	1.22 ± 0.055	1.44 ± 0.085	1.57 ± 0.098	1.67 ± 0.11	1.8 ± 0.1
PIGO (UniProt Q8TEQ8)	0.991 ± 0.035	1 ± 0.062	0.996 ± 0.02	0.979 ± 0.073	0.983 ± 0.051	1.01 ± 0.039
UniProt Q8IWZ8	1.03 ± 0.036	1.05 ± 0.037	1.08 ± 0.034	1.11 ± 0.068	1.11 ± 0.051	1.09 ± 0.037
PDCD7 (UniProt Q8N8D1)	1.22 ± 0.14	1.24 ± 0.058	1.48 ± 0.099	1.48 ± 0.024	1.49 ± 0.13	1.76 ± 0.16
UniProt Q86X83|Q86X83-2	1.01 ± 0.038	0.975 ± 0.011	0.963 ± 0.024	0.927 ± 0.022	0.956 ± 0.048	0.971 ± 0.021
UniProt Q86Y56	0.992 ± 0.076	0.985 ± 0.067	0.954 ± 0.036	0.917 ± 0.082	0.937 ± 0.046	0.976 ± 0.052
UniProt Q8WUY8|M0R1E3	1.02 ± 0.085	1.049 ± 0.0036	1.13 ± 0.032	0.966 ± 0.052	1.03 ± 0.067	1.08 ± 0.013
UniProt Q7Z5G4|Q7Z5G4-3	0.928 ± 0.02	0.914 ± 0.015	0.902 ± 0.019	0.885 ± 0.046	0.878 ± 0.014	0.897 ± 0.032
UniProt Q4FZB7	0.985 ± 0.15	1.1 ± 0.23	1.07 ± 0.11	1.01 ± 0.16	1.01 ± 0.029	0.983 ± 0.065
ZDHHC17 (UniProt Q8IUH5)	1.08 ± 0.056	0.997 ± 0.021	1.11 ± 0.082	1.02 ± 0.058	1.09 ± 0.063	1.08 ± 0.033
FADD (UniProt Q13158)	1.1 ± 0.14	1.05 ± 0.05	1.06 ± 0.11	1.05 ± 0.046	1.06 ± 0.13	0.969 ± 0.11
UniProt Q5T280	1.03 ± 0.085	1.08 ± 0.077	1.23 ± 0.12	1.47 ± 0.17	1.52 ± 0.21	1.83 ± 0.22
UniProt Q641Q2|F8W7U3|Q641Q2-2	0.968 ± 0.057	0.9815 ± 0.0096	0.938 ± 0.033	0.94 ± 0.094	0.895 ± 0.05	0.896 ± 0.047
